What was measured:
Assay type in all cases: functional
[1] = target: Solute carrier family 2, facilitated glucose transporter member 1 (Homo sapiens) (UniProt P11166); assay: ST_JUDE_LEISH: Cytotoxicity at 2uM final concentration against transgenic Leishmania Mexicana promastigotes LmGLUT1 that are glucose transport deficient and complemented with the human glucose transporter GLUT1. Activity is measured by DNA content using SYBR green in vitro
[2] = target: Hexose transporter 1 (Plasmodium falciparum) (UniProt O97467); assay: ST_JUDE_LEISH: Cytotoxicity at 2uM final concentration against transgenic Leishmania Mexicana promastigotes LmPfHT that are glucose transport deficient and complemented with the Plasmodium falciparum hexose transporter. Activity is measured by DNA content using SYBR green in vitro
[3] = target: Glucose transporter (Leishmania mexicana) (UniProt O61059); assay: ST_JUDE_LEISH: Cytotoxicity at 2uM final concentration against transgenic Leishmania Mexicana promastigotes LmGT2 that are glucose transport deficient and complemented with the L. Mexicana glucose transporter 2. Activity is measured by DNA content using SYBR green in vitro

Chain of Solute carrier family 2, facilitated glucose transporter member 1 (Homo sapiens) (P11166 whole entry): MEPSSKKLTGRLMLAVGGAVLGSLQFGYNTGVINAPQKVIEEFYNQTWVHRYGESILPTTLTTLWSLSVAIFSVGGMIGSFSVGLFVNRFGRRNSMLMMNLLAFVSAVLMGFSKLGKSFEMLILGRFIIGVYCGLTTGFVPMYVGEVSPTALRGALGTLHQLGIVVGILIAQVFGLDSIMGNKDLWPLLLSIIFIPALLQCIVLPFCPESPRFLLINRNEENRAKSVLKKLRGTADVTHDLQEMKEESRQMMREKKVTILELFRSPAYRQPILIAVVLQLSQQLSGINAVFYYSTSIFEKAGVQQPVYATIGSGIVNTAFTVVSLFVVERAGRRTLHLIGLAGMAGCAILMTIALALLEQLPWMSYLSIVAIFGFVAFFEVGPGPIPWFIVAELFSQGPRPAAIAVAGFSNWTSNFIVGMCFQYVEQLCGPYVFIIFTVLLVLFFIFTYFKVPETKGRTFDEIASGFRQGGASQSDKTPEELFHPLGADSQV

Compound	inhibition [1]	inhibition [2]	inhibition [3]
Cc1cc(-c2nc3cc(C(=N)N)ccc3[nH]2)c(C)cc1-c1nc2cc(C(=N)N)ccc2[nH]1	4.57%	3.95%	0.94%
CCNc1cc(C(=O)N[C@@H](Cc2ccccc2)[C@H](O)CNC2CCCCC2)cc(N2CCCCS2(=O)=O)c1	8.15%	4.98%	7.3%
COc1cc2nc(Cl)nc(Nc3ccncc3)c2cc1OC	0.52%	-0.73%	-1.27%
N#Cc1c(N)nc(SCC(=O)Nc2cc(C(F)(F)F)ccc2Cl)c(C#N)c1-c1cccs1	1.06%	0.77%	0.5%
